# The full list was thinned out, with hits kept by preference.
# IDE exosite FP: displaces the probe from the exo-site of human IDE | purified IDE, FL-6b probe fluorescence polarization; stronger effect = lower value | hit rate 6.3% among 17,000 | P14735 | AID 1259349 | z-score at 20 µM;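 active means z-score of -3 or lower, meaning strong loss of probe binding signal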;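 further: His-tagged human IDE residues 42-1019 made in E. coli with 30 nM FL-6b probe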
# Target sequence (P14735 42-1019 limits assumed): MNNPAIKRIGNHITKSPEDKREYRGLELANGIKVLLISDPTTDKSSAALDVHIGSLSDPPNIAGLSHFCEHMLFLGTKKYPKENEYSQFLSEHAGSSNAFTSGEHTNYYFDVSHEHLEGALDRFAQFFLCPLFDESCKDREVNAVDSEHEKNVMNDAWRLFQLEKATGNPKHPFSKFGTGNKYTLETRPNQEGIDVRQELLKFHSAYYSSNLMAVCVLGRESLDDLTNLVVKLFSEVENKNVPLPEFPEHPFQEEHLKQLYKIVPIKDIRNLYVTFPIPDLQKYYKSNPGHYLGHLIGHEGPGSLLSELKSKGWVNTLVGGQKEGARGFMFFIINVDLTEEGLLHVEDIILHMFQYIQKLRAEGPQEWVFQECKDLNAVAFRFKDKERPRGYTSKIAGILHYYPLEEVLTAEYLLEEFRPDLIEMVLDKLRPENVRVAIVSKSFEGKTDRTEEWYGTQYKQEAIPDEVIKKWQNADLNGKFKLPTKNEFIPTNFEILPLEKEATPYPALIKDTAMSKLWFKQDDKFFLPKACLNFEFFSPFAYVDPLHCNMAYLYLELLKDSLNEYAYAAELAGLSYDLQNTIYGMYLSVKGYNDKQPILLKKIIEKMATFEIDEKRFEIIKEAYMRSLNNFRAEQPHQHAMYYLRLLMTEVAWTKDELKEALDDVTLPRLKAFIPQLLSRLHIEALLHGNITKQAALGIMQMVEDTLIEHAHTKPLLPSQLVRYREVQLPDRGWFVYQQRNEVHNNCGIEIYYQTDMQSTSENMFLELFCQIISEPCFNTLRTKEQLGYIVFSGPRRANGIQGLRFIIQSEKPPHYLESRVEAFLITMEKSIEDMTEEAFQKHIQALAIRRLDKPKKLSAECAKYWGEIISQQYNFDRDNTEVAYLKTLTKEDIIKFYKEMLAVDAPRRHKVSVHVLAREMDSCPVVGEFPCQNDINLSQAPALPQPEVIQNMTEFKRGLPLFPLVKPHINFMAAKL
# * = called active by the depositor; ! = not active in a repeat.
SMILES,IDE exosite FP
COc1cccc(C#Cc2ccc([C@H]3[C@@H](CO)N4C(=O)CN(C(C)=O)C[C@@H]34)cc2)c1,-5.1*
O=C1CN(S(=O)(=O)Cc2ccccc2)C[C@@H]2[C@@H](c3ccc(C#Cc4ccccc4)cc3)[C@H](CO)N12,-0.81
CCC(=O)N1[C@H](CO)[C@@H](c2ccccc2)C12CN(C(=O)c1ccncc1)C2,1.2
CCC(=O)N1CC(=O)N2[C@@H](CO)[C@H](c3ccc(-c4ccc(C#N)cc4)cc3)[C@@H]2C1,-0.86
C[C@@H]1CN([C@@H](C)CO)C(=O)CCCn2cc(nn2)CO[C@@H]1CN(C)C(=O)Nc1ccc2c(c1)OCO2,-0.98
CCS(=O)(=O)Nc1ccc2c(c1)C(=O)N(C)[C@@H]1CC[C@@H](CC(=O)NC3CCCCC3)O[C@@H]1CO2,-0.38
COCC(=O)N1CC(=O)N2[C@H](C1)[C@@H](c1ccc(-c3ccccc3F)cc1)[C@@H]2CO,-2.6
COc1ccc(-c2ccc(C3[C@@H]4CN(C(=O)c5cnccn5)C[C@H]3N4)cc2)cc1 (stereo partly specified),0.24
COc1ccc2c3c(n(C)c2c1)[C@@H](CO)N(C(=O)c1ccccc1)CC31CCN(C(=O)c2ccccc2)CC1,-0.62
OC[C@H]1[C@H](c2ccc(C#Cc3ccccc3)cc2)[C@@H]2CN(Cc3cncnc3)CCCCN12,-4.5*
O=C(c1cccnc1)N1CC(=O)N2[C@@H](CO)[C@@H](c3ccc(-c4cccnc4)cc3)[C@@H]2C1,2.6
COc1cccc(-c2ccc([C@@H]3[C@@H](CO)N4C(=O)CN(C(=O)c5ccncc5)C[C@H]34)cc2)c1,1.7
O=C(NC[C@H]1N[C@@H](CO)[C@H]1c1ccc(-c2ccc(F)cc2)cc1)c1ccccn1,5.7
OC[C@@H]1[C@@H](c2ccccc2)C2(CN(Cc3cc(F)ccc3F)C2)N1CC1CCCC1,0.99
Cc1ccccc1-c1ccc([C@H]2[C@@H](CO)N3CCCCN(C(=O)c4cccnc4)C[C@H]23)cc1,-16*
CCS(=O)(=O)Nc1ccc2c(c1)C(=O)N(C)[C@@H]1CC[C@@H](CC(=O)N3CCN(C)CC3)O[C@H]1CO2,0.27
C[C@H]1CCCCO[C@H](CN(C)S(=O)(=O)c2ccccc2)[C@@H](C)CN([C@@H](C)CO)C(=O)c2cc(NC(=O)Nc3ccc4c(c3)OCO4)ccc2O1,0.22
CN(C)C(=O)c1cccc(-c2ccccc2[C@H]2[C@@H](C#N)N(C(=O)C3CCC3)[C@@H]2CO)c1,1.3
CN(C)C(=O)c1ccc(-c2ccc([C@H]3[C@@H](CO)N4CCCCN(S(C)(=O)=O)C[C@@H]34)cc2)cc1,-1.4
Cc1ccc(-c2ccc(C3[C@H]4CNC[C@@H]3N4S(=O)(=O)c3ccccc3)cc2)cc1 (stereo partly specified),5
COc1ccc(-c2ccc([C@@H]3[C@@H](C#N)N(C(=O)NC4CCCCC4)[C@H]3CO)cc2)cc1,1.1
O=S(=O)(c1ccccc1F)N1CC[C@@H]2[C@H](CO)Nc3ccc(C4=CCCCC4)cc3[C@@H]21,1.9
CC(=O)N(C)C[C@H]1[C@@H](c2ccc(C#CC(C)C)cc2)[C@@H](CO)N1C(=O)C1CCC1,1.6
COc1ccccc1-c1ccc([C@H]2[C@H](C#N)N[C@@H]2CO)cc1,-12*
COc1ccc(C#Cc2ccc([C@@H]3[C@@H](CO)N4C(=O)CN(C(=O)NC(C)C)C[C@@H]34)cc2)cc1,-0.36
SMILES,IDE exosite FP
COc1cc(CN2[C@@H]3CNC[C@H]2C3c2ccc(/C=C/c3ccccc3)cc2)cc(OC)c1 (stereo partly specified),-5.5*!
O=C(Nc1ccccc1)N1CC(=O)N2[C@H](C1)[C@@H](c1ccc(C#CC3CCCCC3)cc1)[C@@H]2CO,0.91
CCS(=O)(=O)N1CC(=O)N2[C@H](CO)[C@@H](c3ccc(-c4ccccc4C)cc3)[C@H]2C1,-0.81
O=C(NCC[C@H]1CC[C@@H](NC(=O)c2ccccc2F)[C@H](CO)O1)c1cnccn1,0.34
CN1C(=O)c2cc(NC(=O)Cc3cccs3)ccc2OC[C@@H]2O[C@@H](CC(=O)NCCCN3CCOCC3)CC[C@H]21,-1
COc1ccccc1-c1ccc([C@H]2[C@@H](CO)N3CCCCN(C(=O)c4cccnc4)C[C@H]23)cc1,-13*
CCS(=O)(=O)NCC[C@H]1CC[C@H](NS(=O)(=O)c2ccccc2C)[C@H](CO)O1,2
COc1ccccc1-c1ccc([C@H]2[C@H]3CN(C(=O)NC4CCCC4)CCCCN3[C@H]2CO)cc1,-14*
Cc1ccccc1S(=O)(=O)N1CC(=O)N2[C@@H](CO)[C@H](c3ccc(C#CC4CC4)cc3)[C@@H]2C1,2.2
COc1ccc(-c2ccc3n(c2=O)C[C@H]2[C@H](CO)[C@@H](C(=O)N(C)C)[C@@H]3N2Cc2cncnc2)cc1,1
COc1ccccc1-c1ccc([C@H]2[C@@H](CO)N(C(=O)C3CCCCC3)[C@H]2C#N)cc1,-3.3*
CCS(=O)(=O)N1CCCCN2[C@H](CO)[C@@H](c3ccc(C#Cc4ccccc4OC)cc3)[C@H]2C1,-6.5*
CN1c2ccc(Br)cc2[C@@H]2[C@@H](CCN2C(=O)CN2CCOCC2)[C@H]1CO,1.6
COc1cccc(S(=O)(=O)Nc2ccc3c(c2)C(=O)N(C)[C@H]2CC[C@@H](CC(=O)NCC4CCCCC4)O[C@@H]2CO3)c1,-3.2*
O=C1CCCn2cc(nn2)COCCN1,-0.84
C/C=C/c1ccccc1[C@@H]1[C@@H](CO)N(C(=O)c2cccnc2)[C@H]1C#N,-0.62
O=C(C[C@@H]1CC[C@H]2[C@@H](COC[C@H](O)CN2C(=O)c2ccc(F)cc2)O1)N1CCCCC1,1.6
COc1ccc(C#Cc2ccc([C@@H]3[C@@H](CO)N4C(=O)CN(C(C)=O)C[C@H]34)cc2)cc1,3.6
Cc1ccc(-c2ccc([C@@H]3[C@H]4CN(C(=O)c5ccncc5)CC(=O)N4[C@H]3CO)cc2)cc1,-4.4*
O=C(Nc1ccccc1F)N1CCCCN2[C@H](CO)[C@H](c3ccc(C4=CCCC4)cc3)[C@H]2C1,2.1

# Source: PubChem BioAssay
